The panel holds about 83,000 compounds, 20% with a hit somewhere; the sample as a whole holds those more often.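 Single-dose data. Exposure time 48 hours. Values below 10 considered active.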 Unmarked numbers belong to inactive results. Active and inactive are the calls of the source.
Each molecule was assayed on A498 renal (assay: NCI-60 one-dose screen, 48 h (100 = growth as untreated, 0 = no growth, -100 = all killed)). Details: 10 µM unless noted.
Experimental: Growth inhibition of the A498 human tumor cell line is measured as a screen for anti-cancer activity. Cells are grown in 96 well plates and exposed to the test compound for 48 hours. Compounds are tested at a single concentration, which is 10^-5 M for most compounds. The reported endpoint is percent growth (GI% or GIPRCNT), where numbers from 0 - 100% represent growth inhibition, and numbers from -100% - 0 represent cell death. For example, a value of 40 represents 60% growth inhibition. A value of 0 means no net growth occurred over the course of the experiment. A value of -40 indicates 40% of cells at the beginning of the experiment died by the end of the experiment. A value of -100 means all cells are dead at the end of the experiment.
NCI-60 Human Tumor Cell Lines Screen was performed using the standard one-dose NCI protocol, which is described in more detail at https://dtp.cancer.gov/discovery_development/nci-60/default.htm.
Compounds with GIPRCNT values below 10 were considered active. Activity score was based on GIPRCNT using the following formula: […]
Score is 0 for GIPRCNT values of 100 or above, 50 for GIPRCNT values of 0, and 100 for GIPRCNT values of -100.

| Compound | growth |
| --- | --- |
| COc1ccc2cc(-c3nc(C)c(C(C)=O)c(-c4ccc(C)cc4)n3)ccc2c1 | 83% |
| Nc1ccc(N(O)/C=C2\C=CC=CC2=O)cc1N | 88.9% |
| C=C1NC(=O)C(C(C)CC)NC(=O)C2CSCC(NC(=O)CCC(=O)O)C(=O)NC(Cc3ccccc3)C(=O)NC(C)C(=O)NC(CC(C)CC)C(=O)NC(C(=O)NC(Cc3ccccc3)C(=O)N3CCCC3C(=O)N2)C(C)OC(=O)C(CO)NC(=O)C(C(O)COC)N(C)C(=O)C(C(C)C)NC(=O)C(CC(C)CC)NC1=O (stereo not given) | -11.8% [6 µM] (active) |
| Cc1cc(N=Nc2ccc(-c3ccc(N=Nc4ccc(O)c(C(=O)O)c4)cc3)cc2)c(N)c(N=Nc2ccc(C(=O)O)cc2)c1N | 101% |
| Nc1c(C(=O)Nc2cccc(Cl)c2)sc2ncc(Br)cc12 | 96.5% |
| O=C(C(=O)c1cccnc1)c1cccnc1 | 55.6% |
| Cc1cc(C)cc(CCCCCCCCCCCCCCCCCC(=O)O)c1 | 106% |
| COc1cccc(CC(C)=C(c2ccc(OCCCN(C)C)cc2)c2ccc(OCCCN(C)C)cc2)c1 | 18.6% |
| C#CC[C@@H]1C[C@]2(C)[C@H]3CC=C4[C@H]5[C@@H](C)[C@H](C)CC[C@]5(C(=O)NCCCCCCCCN)CC[C@@]4(C)[C@]3(C)CC[C@H]2C(C)(C)[C@H]1OC(C)=O | 94.5% |
| O=C1OCC2=C1C(c1ccc(Cl)c(Cl)c1)c1cc3c(cc1N2CCO)CCC3 (stereo not given) | -0.897% (active) |
| Cc1ccc(Nc2nc(NCCO)c3ccccc3n2)cc1C | -11.9% (active) |
| CC(=O)O[C@H]1[C@H](CC#CC#CC[C@@H]2C[C@]3(C)[C@H]4CC=C5[C@H]6[C@@H](C)[C@H](C)CC[C@]6(C(=O)NCCCCCCCCN)CC[C@@]5(C)[C@]4(C)CC[C@H]3C(C)(C)[C@H]2OC(C)=O)C[C@]2(C)[C@H]3CC=C4[C@H]5[C@@H](C)[C@H](C)CC[C@]5(C(=O)NCCCCCCCCN)CC[C@@]4(C)[C@]3(C)CC[C@H]2C1(C)C | 118% |
| Cc1ccc(NC(=O)Cn2nncc2CN2C(=O)CSC2=O)cc1C | 93.3% |
| O=C1/C(=C\c2cccn2C(=O)c2ccccc2)c2ccccc2N1c1c(Cl)cccc1Cl | 90.4% |
| COCCn1c(Nc2ccc(C(=O)NO)cc2)nc2ccccc21 | 84.2% |
| CC(=O)c1cc(C(=O)c2ccc3c(c2)Sc2ccccc2N3)c2c(C)cccn12 | -5.33% (active) |
| COc1ccc(-c2oc(=O)ccc2-c2cc(OC)c(OC)c(OC)c2)cc1F | 83.4% |
| COc1ccc(/C=C2\N=C(c3cccnc3)N(c3ccccc3)NC2=O)cc1 | 71.8% |
| COc1cc(C2CC(c3ccc(Cl)cc3)=NN2C=O)ccc1OS(=O)(=O)c1ccc(C)cc1 (stereo not given) | 74.1% |
| COc1ccc(C2=Nn3c(nnc3-c3ccc(Cl)cc3N)SC2)cc1 | 118% |

| Compound | growth |
| --- | --- |
| Nc1nc(N)c2c(n1)NC(c1sc(Cl)nc1Cl)CC(c1ccc3c(c1)OCO3)=N2 (stereo not given) | -2.91% (active) |
| CC(C)CC(NC(=O)C(CCCN=C(N)N)NC(=O)OCc1ccccc1)C(=O)NC(CNC(=O)/C=C/c1ccccc1)C(C)C (stereo not given) | 103% |
| C/C=C(\C)C(C(=O)NC1CCCCC1)N(C(=O)C1CCc2cc(F)ccc2O1)c1ccc([N+](=O)[O-])cc1 (stereo not given) | 90.3% |
| COc1cc(C2CC(c3cccc(Nc4ccnc5cc(Cl)ccc45)c3)=NN2c2ccc(Cl)cc2)cc(OC)c1OC (stereo not given) | 64.9% |
| CCCCn1c(C)nc2ccc(Nc3nc(Cl)nc4nc[nH]c34)cc21 | -0.303% (active) |
| CNCCCNc1ccnc2cc(Cl)ccc12 | -78.2% (active) |
| CCCCNCC(O)c1cc2c(Cl)cc(Cl)cc2c2cc(C(F)(F)F)ccc12 (stereo not given) | -19.7% (active) |
| O=Cc1ccc2nc(C(Cl)(Cl)Cl)ccc2c1 | 93.6% |
| COc1ccc2c(c1)CCCC21C(=O)Nc2ccccc21 (stereo not given) | 99.7% |
| CCN(CC)CCCC(C)Nc1cnc(C(=O)Nc2cc(C)cc3cccnc23)cn1 (stereo not given) | 70.3% |
| CCOP(=O)(O)OP(=O)(O)OCC | 110% |
| O=C(CI)NCCNc1cccc2c(S(=O)(=O)O)cccc12 | 92.7% |
| Cc1ccccc1CNc1ncnc2[nH]ncc12 | 93.9% |
| N[C@@H](CO)C(=O)O | 85.3% |
| O=C1C=CC(=O)N1CO | 113% |
| COc1ccc2[nH]cc(C(c3ccc(Cl)cc3)N3CCCC3)c2c1 (stereo not given) | 87% |
| N#Cc1nc(-c2cccc(Br)c2)cc(-c2ccc(Nc3nc(N4CCCCC4)nc(N4CCCCC4)n3)cc2)c1N | -20% (active) |
| C=CCn1c(C)nc2cc(Nc3nc(N4CCOCC4)nc4nc[nH]c34)ccc21 | 37.5% |
| Nc1nc2c(c3ncccc13)C(c1ccccc1)Cc1ncccc1-2 (stereo not given) | 78.2% |
| CC(C)(C)CC(C)(C)NCc1cc(C(C)(C)C)cc(CNC(C)(C)CC(C)(C)C)c1O | 64.9% |

Source: PubChem BioAssay (NCI)
